Values without a mark were called inactive. Records with an inconclusive call do not appear. A call without a number means that no potency is given here. The source made the active and inactive calls. Unless noted, calls come from the whole dose curve; as a rule, active = well fitted curve in the direction sought with a large enough effect in the repeat runs; inconclusive = weak or mixed curves; inactive = no such curve, though single readings can be large; an effect the other way counts as inactive or inconclusive.
What was measured:
[1] = molecular target: Thyrotropin-releasing hormone receptor (Homo sapiens) (UniProt P34981); assay: qHTS assay to identify small molecule agonists of the thyrotropin-releasing hormone receptor (TRHR) signaling pathway (AID 1346891; calls by dose curve; note: series mostly up to about 58 µM)
Outline: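 Agonist-mode intracellular calcium readout: kinetic fluorescence over 3 min at 1 s intervals after compound addition to TRHR-HEK293 cells (18 h seeded, 2 h dye-loaded at 37 C). Fifteen concentrations, triplicates.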

[2] = Human pregnane X receptor (PXR) small molecule agonists, qHTS cell viability counter screen (AID 1346977); note: nearly all actives have a fitted effect of over 50% in size; note: potency is the fitted concentration of half-maximal effect
Outline: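 Same-well viability read: CellTiter-Fluor added after 23 hr compound exposure, fluorescence measured 1 hr later. Cells were PXR-Luc HepG2 seeded at 2,000/well in 5% charcoal-stripped FBS medium, rested 5 hr before dosing at 37 C.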

[3] = Caspase-3/7 induction in HepG2 cells by small molecules, qHTS assay (AID 1346978); note: nearly all actives have a fitted effect of over 15% in size
Outline: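 Wild-type HepG2 cells (2,000/well) were settled 5 h at 37 C, 5% CO2, then exposed to compounds in DMSO for 17 h. Caspase-3/7 activity was read by luminescence 30 min after adding Caspase-Glo 3/7 reagent at room temperature.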

[4] = Caspase-3/7 induction in CHO-K1 cells by small molecules, qHTS cell viability counter screen (AID 1346979); note: nearly all actives have a fitted effect of over 35% in size
Outline: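 Cytotoxicity counter screen: CellTiter-Fluor added to compound-treated wild-type CHO-K1 cells at 16 h (37C, 5% CO2), fluorescence measured 1 h later; same wells as caspase-3/7 measurement.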

[5] = Caspase-3/7 induction in CHO-K1 cells by small molecules, qHTS assay (AID 1346980); note: nearly all actives have a fitted effect of over 15% in size
Outline: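 Wild-type cells were seeded at 1,500 per well and settled 5 hr at 37 C, 5% CO2, then exposed to DMSO-dissolved compounds for 17 hr. Caspase-Glo 3/7 reagent was added, and luminescence was read after 30min at room temperature.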

[6] = Caspase-3/7 induction in HepG2 cells by small molecules, qHTS cell viability counter screen (AID 1346981); note: series mostly up to about 92 µM; nearly all actives have a fitted effect of over 30% in size
Outline: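 Cell viability is measured as a cytotoxicity counter screen alongside the Caspase-Glo 3/7 readout in identical wells. Wild-type HepG2 cells are treated with test compounds for 16 hr at 37 C before CellTiter-Fluor addition and a 1-hr incubation.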

[7] = molecular target: Cytochrome P450 2D6 (Homo sapiens) (UniProt P10635); assay: Cytochrome P450 Family 2 Subfamily D Member 6 (CYP2D6) small molecule antagonists: luciferase reporter qHTS assay (AID 1671196); note: nearly all actives have a fitted effect of over 50% in size; note: potency is the fitted concentration of half-maximal effect; for activity change, negative = inhibition: series mostly up to about 120 µM
Outline: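 Enzyme and proluciferin substrate were first combined with test chemical for 10 min at room temperature. Adding NADPH regeneration solution started a 1 h reaction, stopped with luciferin detection reagent and read by luminescence 20 min later.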

[8] = molecular target: Cytochrome P450 2C19 (Homo sapiens) (UniProt P33261); assay: Cytochrome P450 Family 2 Subfamily C Member 19 (CYP2C19) small molecule antagonists: luciferase reporter qHTS assay (AID 1671197); note: nearly all actives have a fitted effect of over 65% in size; note: potency is the fitted concentration of half-maximal effect; for activity change, negative = inhibition: series mostly up to about 120 µM
Outline: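 P450-Glo CYP2C19 system: enzyme-substrate mix with compound 10 min at room temperature, then NADPH regeneration solution, 1 h at 37C. Proluciferin-to-luciferin conversion detected by luminescence after 20 min with detection reagent; ketoconazole as positive control.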

[9] = molecular target: Voltage-gated inwardly rectifying potassium channel KCNH2 (Homo sapiens) (UniProt Q12809); assay: Human Ether-a-go-go-Related Gene (hERG) channel small molecule antagonists: fluorescence cell-based qHTS assay (AID 1671200); note: series mostly up to about 77 µM; nearly all actives have a fitted effect of over 50% in size
Outline: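 Thallium flux as potassium surrogate: FluxOR II dye loaded 1 h at room temperature into hERG-expressing U2OS cells, then stimulus buffer added after 10 min. Kinetic 480 nm excitation/540 nm emission read, 2 min.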

[10] = molecular target: Cytochrome P450 3A4 (Homo sapiens) (UniProt P08684); assay: Cytochrome P450 Family 3 Subfamily A Member 4 (CYP3A4) small molecule antagonists: luciferase reporter qHTS assay (AID 1671201); note: series mostly up to about 120 µM; nearly all actives have a fitted effect of over 50% in size
Outline: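 Recombinant human CYP3A4 converts a proluciferin substrate to luciferin over 1 h at room temperature after NADPH regeneration solution is added (compound preincubated 10 min); detection reagent stops reaction, luminescence read 20 min later as relative units.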

[11] = molecular target: Nuclear receptor subfamily 1 group I member 2 (Rattus norvegicus) (UniProt Q9R1A7); assay: Rat pregnane X receptor (rPXR) activation by small molecules, qHTS assay (AID 1346983); conditions: rPXR luciferase reporter cells, One-Glo luminescence, 24 h; max activation: stronger effect = higher value; note: nearly all actives have a fitted effect of over 20% in size; note: potency is the fitted concentration of half-maximal effect
Outline: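 Cell-based rPXR luciferase reporter assay, 2,000 cells per well, rested 5hr at 37 C before compound addition in DMSO, then 24 hr at 37 C. One-Glo reagent was added and luminescence read after 30 min at room temperature.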

[12] = molecular target: Nuclear receptor subfamily 1 group I member 2 (Homo sapiens) (UniProt O75469); assay: CYP3A4 induction through human pregnane X receptor (PXR) by small molecules, qHTS assay (AID 1346984); note: nearly all actives have a fitted effect of over 40% in size
Outline: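 Quantitative HTS in DPX-2 cells, i.e. HepG2 transfected with PXR response element and CYP3A4-promoter luciferase. Compounds in DMSO incubated 24hr at 37C; then P450-Glo CYP3A4 substrate, 3uM final, 3hr; One-Glo luminescence.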

[13] = molecular target: Nuclear receptor subfamily 1 group I member 2 (Homo sapiens) (UniProt O75469); assay: Human pregnane X receptor (PXR) activation by small molecules, qHTS assay (AID 1346985); note: nearly all actives have a fitted effect of over 40% in size
Outline: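 DPX-2 cells (HepG2 co-transfected with a PXR response element and a CYP3A4-promoter luciferase construct) were seeded at 2,000 per well, rested 5 hr at 37C, then exposed to DMSO-dissolved compounds for 24 hr. Activation was read as luciferase luminescence.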

[14] = molecular target: Cytochrome P450 2C9 (Homo sapiens) (UniProt P11712); assay: Cytochrome P450 Family 2 Subfamily C Member 9 (CYP2C9) small molecule antagonists: luciferase reporter qHTS assay (AID 1671198); note: nearly all actives have a fitted effect of over 50% in size; note: potency is the fitted concentration of half-maximal effect; for activity change, negative = inhibition: series mostly up to about 120 µM
Outline: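 CYP2C9 activity was measured with a P450-Glo proluciferin substrate. Enzyme–substrate mix was held with compound for 10 min at room temperature, then NADPH regeneration solution was added for 1 h at 37C. Luciferin product was read as luminescence.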

[15] = molecular target: Nuclear receptor subfamily 1 group I member 2 (Homo sapiens) (UniProt O75469); assay: Human pregnane X receptor (PXR) small molecule agonists, qHTS assay (AID 1346982); note: nearly all actives have a fitted effect of over 35% in size; note: potency is the fitted concentration of half-maximal effect
Outline: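 Cells: HepG2 stably carrying PXR-Luc. Medium held 5% charcoal-stripped FBS. Compounds in DMSO added after 5 hr plating, incubated 24 hr, then luminescence quantified with ONE-Glo.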

[16] = molecular target: Cytochrome P450 1A2 (Homo sapiens) (UniProt P05177); assay: Cytochrome P450 Family 1 Subfamily A Member 2 (CYP1A2) small molecule antagonists: luciferase reporter qHTS assay (AID 1671199); note: nearly all actives have a fitted effect of over 50% in size; note: potency is the fitted concentration of half-maximal effect; for activity change, negative = inhibition: series mostly up to about 120 µM
Outline: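 Compounds were incubated with CYP1A2 and a luminogenic proluciferin substrate for 10 min at room temperature before the reaction was started with NADPH regeneration solution. After 1 h, detection reagent was added and light output, proportional to CYP activity, was recorded.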

Sequence of Cytochrome P450 2C9 (Homo sapiens) (P11712 whole entry, looked up): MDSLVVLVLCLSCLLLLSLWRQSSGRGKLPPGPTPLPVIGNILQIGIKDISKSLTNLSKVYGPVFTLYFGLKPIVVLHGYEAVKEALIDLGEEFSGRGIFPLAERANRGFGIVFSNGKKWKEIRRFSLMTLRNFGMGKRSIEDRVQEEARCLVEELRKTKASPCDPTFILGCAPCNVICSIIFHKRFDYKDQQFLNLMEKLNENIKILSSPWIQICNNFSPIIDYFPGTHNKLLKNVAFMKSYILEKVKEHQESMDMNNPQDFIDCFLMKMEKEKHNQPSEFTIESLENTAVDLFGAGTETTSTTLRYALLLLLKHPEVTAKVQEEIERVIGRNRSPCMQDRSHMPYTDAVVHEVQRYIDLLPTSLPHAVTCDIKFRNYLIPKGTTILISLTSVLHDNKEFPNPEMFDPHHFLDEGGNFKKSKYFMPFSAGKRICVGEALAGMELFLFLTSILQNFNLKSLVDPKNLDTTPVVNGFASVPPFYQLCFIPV
Sequence of Cytochrome P450 3A4 (Homo sapiens) (P08684 whole entry, looked up): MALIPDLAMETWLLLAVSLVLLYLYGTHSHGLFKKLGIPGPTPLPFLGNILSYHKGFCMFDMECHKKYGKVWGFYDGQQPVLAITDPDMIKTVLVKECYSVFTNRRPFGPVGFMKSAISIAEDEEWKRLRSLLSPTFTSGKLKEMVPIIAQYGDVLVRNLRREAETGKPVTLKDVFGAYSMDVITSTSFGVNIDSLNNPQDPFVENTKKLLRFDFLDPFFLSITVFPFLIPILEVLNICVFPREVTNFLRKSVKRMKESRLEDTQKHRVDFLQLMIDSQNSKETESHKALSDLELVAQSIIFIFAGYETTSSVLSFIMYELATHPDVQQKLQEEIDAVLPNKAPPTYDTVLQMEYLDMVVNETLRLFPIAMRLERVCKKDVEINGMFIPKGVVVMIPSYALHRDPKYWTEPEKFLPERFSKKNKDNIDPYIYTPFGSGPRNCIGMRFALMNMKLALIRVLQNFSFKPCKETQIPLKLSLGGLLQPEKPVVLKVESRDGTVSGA
Sequence of Nuclear receptor subfamily 1 group I member 2 (Rattus norvegicus) (Q9R1A7 whole entry, looked up): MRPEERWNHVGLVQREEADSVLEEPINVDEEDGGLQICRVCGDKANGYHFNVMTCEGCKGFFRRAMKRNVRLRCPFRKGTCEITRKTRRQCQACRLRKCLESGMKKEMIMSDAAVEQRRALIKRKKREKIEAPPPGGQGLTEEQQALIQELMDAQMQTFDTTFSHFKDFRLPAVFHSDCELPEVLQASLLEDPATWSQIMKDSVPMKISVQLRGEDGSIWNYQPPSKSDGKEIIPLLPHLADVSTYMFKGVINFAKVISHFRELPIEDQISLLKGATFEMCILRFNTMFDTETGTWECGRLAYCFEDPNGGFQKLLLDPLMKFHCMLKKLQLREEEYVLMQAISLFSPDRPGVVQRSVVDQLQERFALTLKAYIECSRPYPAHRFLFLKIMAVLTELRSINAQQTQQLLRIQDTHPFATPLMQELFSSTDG
Sequence of Nuclear receptor subfamily 1 group I member 2 (Homo sapiens) (O75469 whole entry, looked up): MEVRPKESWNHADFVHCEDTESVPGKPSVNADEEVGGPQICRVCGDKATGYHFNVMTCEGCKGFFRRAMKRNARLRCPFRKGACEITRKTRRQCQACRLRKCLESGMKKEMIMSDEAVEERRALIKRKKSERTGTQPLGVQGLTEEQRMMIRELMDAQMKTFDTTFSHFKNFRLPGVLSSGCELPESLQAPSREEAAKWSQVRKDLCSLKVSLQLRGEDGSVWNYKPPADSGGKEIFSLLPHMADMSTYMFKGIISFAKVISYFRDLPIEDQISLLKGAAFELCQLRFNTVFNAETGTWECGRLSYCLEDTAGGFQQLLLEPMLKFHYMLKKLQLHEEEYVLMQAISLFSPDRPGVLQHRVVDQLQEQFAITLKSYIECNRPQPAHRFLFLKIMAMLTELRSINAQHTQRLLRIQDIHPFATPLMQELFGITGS
Sequence of Cytochrome P450 2C19 (Homo sapiens) (P33261 whole entry, looked up): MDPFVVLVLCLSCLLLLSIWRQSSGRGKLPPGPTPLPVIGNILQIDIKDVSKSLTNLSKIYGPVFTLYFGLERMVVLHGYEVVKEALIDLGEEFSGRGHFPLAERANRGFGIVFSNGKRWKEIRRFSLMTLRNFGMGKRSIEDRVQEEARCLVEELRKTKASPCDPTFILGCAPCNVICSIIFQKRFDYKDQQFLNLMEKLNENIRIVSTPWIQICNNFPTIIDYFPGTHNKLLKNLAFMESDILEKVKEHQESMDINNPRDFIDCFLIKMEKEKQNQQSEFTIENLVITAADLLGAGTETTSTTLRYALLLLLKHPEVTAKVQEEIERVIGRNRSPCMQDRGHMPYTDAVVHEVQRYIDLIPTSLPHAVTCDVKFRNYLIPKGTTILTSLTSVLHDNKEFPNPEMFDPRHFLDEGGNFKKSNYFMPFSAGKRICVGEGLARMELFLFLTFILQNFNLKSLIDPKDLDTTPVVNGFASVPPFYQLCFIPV
Sequence of Cytochrome P450 1A2 (Homo sapiens) (P05177 whole entry, looked up): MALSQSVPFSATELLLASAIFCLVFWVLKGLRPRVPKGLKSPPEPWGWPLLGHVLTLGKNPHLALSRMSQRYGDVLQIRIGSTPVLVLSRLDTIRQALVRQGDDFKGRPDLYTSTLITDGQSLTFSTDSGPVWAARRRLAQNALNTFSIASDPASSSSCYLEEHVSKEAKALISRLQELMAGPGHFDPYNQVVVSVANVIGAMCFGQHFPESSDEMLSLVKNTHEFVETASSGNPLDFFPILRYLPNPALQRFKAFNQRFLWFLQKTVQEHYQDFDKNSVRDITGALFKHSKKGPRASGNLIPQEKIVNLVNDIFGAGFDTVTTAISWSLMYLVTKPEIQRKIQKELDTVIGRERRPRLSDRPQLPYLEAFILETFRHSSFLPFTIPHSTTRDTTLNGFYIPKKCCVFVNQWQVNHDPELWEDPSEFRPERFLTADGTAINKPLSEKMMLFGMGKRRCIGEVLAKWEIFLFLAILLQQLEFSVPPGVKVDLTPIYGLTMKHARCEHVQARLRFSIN
Sequence of Cytochrome P450 2D6 (Homo sapiens) (P10635 whole entry, looked up): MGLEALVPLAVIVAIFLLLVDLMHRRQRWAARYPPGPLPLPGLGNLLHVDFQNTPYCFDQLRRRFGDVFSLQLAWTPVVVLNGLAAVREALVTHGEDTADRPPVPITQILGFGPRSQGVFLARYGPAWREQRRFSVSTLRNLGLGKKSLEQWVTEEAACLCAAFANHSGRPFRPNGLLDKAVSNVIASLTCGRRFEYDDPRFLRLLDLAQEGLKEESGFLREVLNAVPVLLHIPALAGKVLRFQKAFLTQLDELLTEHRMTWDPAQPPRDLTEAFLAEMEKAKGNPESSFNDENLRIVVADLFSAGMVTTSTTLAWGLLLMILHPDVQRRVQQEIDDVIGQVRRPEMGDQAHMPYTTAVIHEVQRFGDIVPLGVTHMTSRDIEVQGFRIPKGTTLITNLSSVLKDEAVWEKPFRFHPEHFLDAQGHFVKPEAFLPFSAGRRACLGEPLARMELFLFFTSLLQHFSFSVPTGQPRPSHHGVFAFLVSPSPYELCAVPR
Sequence of Voltage-gated inwardly rectifying potassium channel KCNH2 (Homo sapiens) (Q12809 whole entry, looked up): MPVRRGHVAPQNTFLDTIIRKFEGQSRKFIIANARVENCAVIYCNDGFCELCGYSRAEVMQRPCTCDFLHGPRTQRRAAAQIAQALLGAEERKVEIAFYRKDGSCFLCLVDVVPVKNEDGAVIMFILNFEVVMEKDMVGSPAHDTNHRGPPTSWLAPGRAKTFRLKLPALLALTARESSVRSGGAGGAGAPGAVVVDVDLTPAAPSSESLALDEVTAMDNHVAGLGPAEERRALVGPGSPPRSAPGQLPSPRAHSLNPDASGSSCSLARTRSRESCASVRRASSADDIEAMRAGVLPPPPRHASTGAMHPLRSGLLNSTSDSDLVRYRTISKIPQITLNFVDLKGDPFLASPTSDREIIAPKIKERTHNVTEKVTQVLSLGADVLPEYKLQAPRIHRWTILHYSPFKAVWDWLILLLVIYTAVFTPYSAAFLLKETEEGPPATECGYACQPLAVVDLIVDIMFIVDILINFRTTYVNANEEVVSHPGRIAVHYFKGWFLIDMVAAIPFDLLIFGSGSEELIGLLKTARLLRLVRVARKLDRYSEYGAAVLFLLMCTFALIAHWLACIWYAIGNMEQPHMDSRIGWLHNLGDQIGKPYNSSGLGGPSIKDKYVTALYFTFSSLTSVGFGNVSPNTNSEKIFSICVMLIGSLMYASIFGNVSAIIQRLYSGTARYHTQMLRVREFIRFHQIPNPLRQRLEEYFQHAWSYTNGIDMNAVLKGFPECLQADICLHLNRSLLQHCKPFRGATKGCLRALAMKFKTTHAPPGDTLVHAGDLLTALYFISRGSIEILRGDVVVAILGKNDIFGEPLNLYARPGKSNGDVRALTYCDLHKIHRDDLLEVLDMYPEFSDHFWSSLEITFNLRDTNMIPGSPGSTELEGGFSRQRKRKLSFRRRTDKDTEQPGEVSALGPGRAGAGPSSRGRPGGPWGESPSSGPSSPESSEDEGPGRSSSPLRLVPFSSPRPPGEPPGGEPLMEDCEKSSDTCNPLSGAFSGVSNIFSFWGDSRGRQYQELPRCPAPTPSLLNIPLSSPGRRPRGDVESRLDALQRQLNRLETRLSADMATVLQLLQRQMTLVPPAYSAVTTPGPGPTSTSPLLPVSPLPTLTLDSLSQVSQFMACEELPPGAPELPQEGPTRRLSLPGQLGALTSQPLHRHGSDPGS
Sequence of Thyrotropin-releasing hormone receptor (Homo sapiens) (P34981 whole entry, looked up): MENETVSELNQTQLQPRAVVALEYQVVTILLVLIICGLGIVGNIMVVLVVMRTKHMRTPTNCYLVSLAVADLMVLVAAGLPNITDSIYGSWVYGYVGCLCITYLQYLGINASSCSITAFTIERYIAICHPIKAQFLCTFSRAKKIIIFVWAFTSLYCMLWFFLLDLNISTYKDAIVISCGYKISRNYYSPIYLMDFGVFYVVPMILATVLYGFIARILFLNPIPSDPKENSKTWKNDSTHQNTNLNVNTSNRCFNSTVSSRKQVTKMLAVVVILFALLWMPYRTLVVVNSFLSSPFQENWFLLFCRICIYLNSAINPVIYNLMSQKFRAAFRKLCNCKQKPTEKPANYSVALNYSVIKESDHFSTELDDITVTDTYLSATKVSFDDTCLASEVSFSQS

Structure (SMILES): CC(C=O)Cc1ccc(C(C)C)cc1 (stereo not given)
- outcome [1]: inactive
- Potency [2]: inactive
- outcome [3]: inactive
- Potency [4]: inactive
- outcome [5]: inactive
- outcome [6]: inactive
- Potency [7]: inactive
- Potency [8]: 50.2 µM (active)
- Potency [9]: inactive
- Potency [10]: inactive

Structure (SMILES): CC(=O)O[C@H](CC(=O)[O-])C[N+](C)(C)C
- outcome [1]: inactive
- Potency [2]: inactive
- outcome [3]: inactive
- Potency [4]: inactive
- outcome [5]: inactive
- outcome [6]: inactive
- Potency [9]: inactive

Structure (SMILES): CC(C)c1ccc2oc3nc(N)c(C(=O)O)cc3c(=O)c2c1
- outcome [1]: inactive
- Potency [2]: inactive
- outcome [3]: inactive
- Potency [4]: inactive
- outcome [6]: inactive
- Potency [11]: 4.47 µM (active)
- Potency [12]: inactive
- Potency [13]: inactive
- Potency [7]: 15.5 µM (active)
- Potency [14]: 13.8 µM (active)
- Potency [9]: inactive

Structure (SMILES): [O-][N+](=Nc1ccccc1)c1ccccc1
- outcome [1]: inactive
- Potency [2]: inactive
- outcome [3]: inactive
- outcome [5]: inactive
- outcome [6]: inactive
- Potency [15]: 21.7 µM (active)
- max activation [11]: 13.9%
- Potency [12]: inactive
- Potency [13]: inactive
- Potency [8]: 63.3 µM (active)
- Potency [16]: 5.64 µM (active)
- Potency [9]: inactive
- Potency [10]: inactive

Structure (SMILES): OCCN1C[C@H](O)[C@@H](O)[C@H](O)[C@H]1CO
- outcome [1]: inactive
- Potency [2]: inactive
- outcome [3]: inactive
- outcome [5]: inactive
- outcome [6]: inactive
- Potency [15]: inactive
- max activation [11]: -2.71%
- Potency [12]: inactive
- Potency [13]: inactive
- Potency [7]: inactive
- Potency [16]: inactive
- Potency [9]: inactive
- Potency [10]: inactive

Structure (SMILES): O=C(O)Cc1cc(I)c(Oc2cc(I)c(O)c(I)c2)c(I)c1
- outcome [1]: inactive
- Potency [2]: inactive
- outcome [3]: inactive
- outcome [5]: inactive
- Potency [15]: 37.8 µM (active)
- Potency [7]: inactive
- Potency [8]: inactive
- Potency [14]: 34.9 µM (active)
- Potency [16]: inactive
- Potency [9]: inactive
- Potency [10]: inactive

Structure (SMILES): FC(F)(F)C(F)(F)C(F)(F)C(F)(F)C(F)(F)C(F)(F)C(F)(F)C(F)(F)C(F)(F)C(F)(F)F
- activation [1]: 0.116% [at 5.23 µM]
- caspase activation [3]: -0.76% [at 8.39 µM]
- activity change, negative = cytotoxicity [4]: 7.28% [at 8.39 µM]
- caspase-3/7 activation [5]: -0.497% [at 8.39 µM]
- activity change, negative = cytotoxicity [6]: 5.96% [at 8.39 µM]
- activation [15]: -1.65% [at 8.39 µM]
- activity change, negative = inhibition [7]: -5% [at 10.5 µM]
- activity change, negative = inhibition [8]: -6.18% [at 10.5 µM]
- activity change, negative = inhibition [14]: -5.26% [at 10.5 µM]
- activity change, negative = inhibition [16]: -15.3% [at 10.5 µM]
- activity change, negative = inhibition [9]: 1.96% [at 6.97 µM]
- activity change, negative = inhibition [10]: -3.38% [at 10.5 µM]

Structure (SMILES): CCn1c(=O)c2c(nc(/C=C/c3ccc(OC)c(OC)c3)n2C)n(CC)c1=O
- outcome [1]: inactive
- Potency [2]: inactive
- outcome [3]: inactive
- outcome [5]: inactive
- outcome [6]: inactive
- Potency [15]: 26.6 µM (active)
- Potency [7]: inactive
- Potency [16]: inactive
- Potency [9]: inactive

Structure (SMILES): CC(C)CCOC(=O)CC(C)C
- outcome [1]: inactive
- Potency [2]: inactive
- outcome [3]: inactive
- outcome [5]: inactive
- outcome [6]: inactive
- Potency [15]: inactive
- Potency [7]: inactive
- Potency [8]: inactive
- Potency [16]: inactive
- Potency [9]: inactive
- Potency [10]: inactive

Structure (SMILES): NC(=O)c1ncn([C@@H]2O[C@H](CO)[C@@H](O)[C@H]2O)c1O
- outcome [1]: inactive
- outcome [3]: inactive
- Potency [4]: inactive
- outcome [5]: inactive
- outcome [6]: inactive
- Potency [15]: inactive
- max activation [11]: -0.429%
- Potency [12]: inactive
- Potency [13]: inactive
- Potency [8]: inactive
- Potency [14]: inactive
- Potency [9]: inactive
- Potency [10]: inactive

Structure (SMILES): CC(C)CCCCCCN
- outcome [1]: inactive
- Potency [2]: inactive
- outcome [3]: inactive
- outcome [5]: inactive
- outcome [6]: inactive
- Potency [8]: inactive
- Potency [14]: inactive
- Potency [16]: inactive
- Potency [9]: inactive
- Potency [10]: inactive

Structure (SMILES): CN(C)C(=O)C(CCN1CCC(O)(c2ccc(Cl)cc2)CC1)(c1ccccc1)c1ccccc1
- outcome [1]: inactive
- Potency [2]: 23.7 µM (active)
- outcome [5]: inactive
- Potency [16]: inactive
- Potency [10]: inactive

— PubChem BioAssay (Tox21)
